The full data set covers some 7,900 targets. This sample favours those with a hit. About 0.6% of all pairs of compound and target were hits. Unmarked numbers belong to inactive results.

Chain of UniProt P51812 (P51812 whole entry, looked up): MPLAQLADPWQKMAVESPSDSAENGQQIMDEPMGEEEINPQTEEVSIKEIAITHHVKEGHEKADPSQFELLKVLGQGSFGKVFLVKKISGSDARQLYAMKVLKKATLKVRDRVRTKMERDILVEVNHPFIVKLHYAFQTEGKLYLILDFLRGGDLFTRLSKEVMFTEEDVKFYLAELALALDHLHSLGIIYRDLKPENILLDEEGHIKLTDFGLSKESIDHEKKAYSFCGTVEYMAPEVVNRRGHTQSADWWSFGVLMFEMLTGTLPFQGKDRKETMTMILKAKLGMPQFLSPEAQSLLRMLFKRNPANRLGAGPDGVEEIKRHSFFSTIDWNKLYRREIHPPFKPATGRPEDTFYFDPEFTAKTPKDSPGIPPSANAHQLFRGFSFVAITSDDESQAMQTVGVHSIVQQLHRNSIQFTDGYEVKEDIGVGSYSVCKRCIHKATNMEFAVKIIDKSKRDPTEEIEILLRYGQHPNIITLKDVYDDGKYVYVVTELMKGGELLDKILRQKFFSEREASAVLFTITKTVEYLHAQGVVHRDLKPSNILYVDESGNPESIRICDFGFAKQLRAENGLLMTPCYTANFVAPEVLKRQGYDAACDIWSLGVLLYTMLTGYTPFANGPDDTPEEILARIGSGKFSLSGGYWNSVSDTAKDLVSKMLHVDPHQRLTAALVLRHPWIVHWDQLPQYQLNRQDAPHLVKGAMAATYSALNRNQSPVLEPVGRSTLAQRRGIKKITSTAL
Chain of UniProt Q9UKM9 (Q9UKM9 whole entry, looked up): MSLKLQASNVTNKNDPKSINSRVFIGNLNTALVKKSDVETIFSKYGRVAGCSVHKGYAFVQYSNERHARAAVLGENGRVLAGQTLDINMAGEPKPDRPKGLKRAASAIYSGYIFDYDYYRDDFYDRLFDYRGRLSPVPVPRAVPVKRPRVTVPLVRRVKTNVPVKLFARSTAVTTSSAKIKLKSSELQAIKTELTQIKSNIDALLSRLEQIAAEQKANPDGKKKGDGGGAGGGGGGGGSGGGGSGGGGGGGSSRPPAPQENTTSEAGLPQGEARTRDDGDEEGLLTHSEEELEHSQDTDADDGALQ
Chain of UniProt Q14498 (Q14498 whole entry, looked up): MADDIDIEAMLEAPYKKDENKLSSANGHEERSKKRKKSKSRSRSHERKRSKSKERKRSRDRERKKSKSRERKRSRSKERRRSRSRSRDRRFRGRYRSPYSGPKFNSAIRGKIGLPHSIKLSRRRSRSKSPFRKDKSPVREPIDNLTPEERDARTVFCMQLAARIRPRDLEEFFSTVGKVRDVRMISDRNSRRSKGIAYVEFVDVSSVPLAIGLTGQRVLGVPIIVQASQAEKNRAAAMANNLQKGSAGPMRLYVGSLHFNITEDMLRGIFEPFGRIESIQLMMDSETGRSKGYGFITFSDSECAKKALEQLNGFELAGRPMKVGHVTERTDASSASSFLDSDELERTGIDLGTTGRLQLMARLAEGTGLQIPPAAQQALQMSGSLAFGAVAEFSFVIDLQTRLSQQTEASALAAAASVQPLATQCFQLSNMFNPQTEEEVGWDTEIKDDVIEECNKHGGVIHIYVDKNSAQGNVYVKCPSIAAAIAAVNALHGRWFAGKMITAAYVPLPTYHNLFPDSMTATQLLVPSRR
Chain of UniProt P04049 (P04049 whole entry, looked up): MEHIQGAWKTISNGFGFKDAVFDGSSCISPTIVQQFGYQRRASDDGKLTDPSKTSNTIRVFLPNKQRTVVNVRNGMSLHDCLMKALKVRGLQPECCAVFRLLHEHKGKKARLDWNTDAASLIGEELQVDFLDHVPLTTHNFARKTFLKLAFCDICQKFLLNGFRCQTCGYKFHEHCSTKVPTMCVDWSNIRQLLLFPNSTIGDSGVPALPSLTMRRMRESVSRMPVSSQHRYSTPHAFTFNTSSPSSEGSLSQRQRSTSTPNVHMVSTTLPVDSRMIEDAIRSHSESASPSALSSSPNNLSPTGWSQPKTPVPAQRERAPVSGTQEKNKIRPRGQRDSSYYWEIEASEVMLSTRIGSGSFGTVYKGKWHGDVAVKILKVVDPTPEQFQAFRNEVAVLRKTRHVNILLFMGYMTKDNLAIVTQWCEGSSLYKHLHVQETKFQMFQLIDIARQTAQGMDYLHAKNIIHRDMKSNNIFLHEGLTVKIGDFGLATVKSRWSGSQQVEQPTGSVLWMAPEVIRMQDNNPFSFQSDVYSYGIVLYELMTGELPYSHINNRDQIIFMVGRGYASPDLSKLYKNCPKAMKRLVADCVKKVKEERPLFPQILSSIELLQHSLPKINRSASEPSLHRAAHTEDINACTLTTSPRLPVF
Chain of UniProt Q14493 (Q14493 whole entry, looked up): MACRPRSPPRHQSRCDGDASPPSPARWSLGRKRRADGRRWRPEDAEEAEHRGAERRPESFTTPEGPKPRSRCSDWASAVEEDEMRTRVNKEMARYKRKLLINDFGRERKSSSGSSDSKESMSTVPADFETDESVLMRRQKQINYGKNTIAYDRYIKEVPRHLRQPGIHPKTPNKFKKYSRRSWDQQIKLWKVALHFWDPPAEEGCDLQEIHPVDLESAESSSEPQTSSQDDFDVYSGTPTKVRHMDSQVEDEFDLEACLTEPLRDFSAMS
Chain of UniProt P51151 (P51151 whole entry, looked up): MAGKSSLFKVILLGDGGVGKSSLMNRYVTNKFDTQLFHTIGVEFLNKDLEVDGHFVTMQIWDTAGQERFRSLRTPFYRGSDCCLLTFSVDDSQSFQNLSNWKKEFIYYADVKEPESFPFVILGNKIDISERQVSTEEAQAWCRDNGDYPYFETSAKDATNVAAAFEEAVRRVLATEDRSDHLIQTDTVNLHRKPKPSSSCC
Chain of UniProt Q8WXD2 (Q8WXD2 whole entry, looked up): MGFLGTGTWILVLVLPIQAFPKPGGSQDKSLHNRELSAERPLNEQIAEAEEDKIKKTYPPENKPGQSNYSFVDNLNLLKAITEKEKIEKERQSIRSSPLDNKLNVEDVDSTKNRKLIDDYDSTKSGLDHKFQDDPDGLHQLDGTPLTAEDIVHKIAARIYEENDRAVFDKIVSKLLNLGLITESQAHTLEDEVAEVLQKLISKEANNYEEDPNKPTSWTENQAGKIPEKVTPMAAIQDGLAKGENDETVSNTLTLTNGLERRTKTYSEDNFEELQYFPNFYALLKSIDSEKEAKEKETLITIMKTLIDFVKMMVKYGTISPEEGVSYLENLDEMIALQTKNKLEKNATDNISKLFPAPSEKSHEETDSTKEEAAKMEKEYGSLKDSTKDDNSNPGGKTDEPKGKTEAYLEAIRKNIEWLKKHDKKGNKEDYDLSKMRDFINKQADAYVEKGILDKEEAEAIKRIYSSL
Chain of UniProt Q9NRX5 (Q9NRX5 whole entry, looked up): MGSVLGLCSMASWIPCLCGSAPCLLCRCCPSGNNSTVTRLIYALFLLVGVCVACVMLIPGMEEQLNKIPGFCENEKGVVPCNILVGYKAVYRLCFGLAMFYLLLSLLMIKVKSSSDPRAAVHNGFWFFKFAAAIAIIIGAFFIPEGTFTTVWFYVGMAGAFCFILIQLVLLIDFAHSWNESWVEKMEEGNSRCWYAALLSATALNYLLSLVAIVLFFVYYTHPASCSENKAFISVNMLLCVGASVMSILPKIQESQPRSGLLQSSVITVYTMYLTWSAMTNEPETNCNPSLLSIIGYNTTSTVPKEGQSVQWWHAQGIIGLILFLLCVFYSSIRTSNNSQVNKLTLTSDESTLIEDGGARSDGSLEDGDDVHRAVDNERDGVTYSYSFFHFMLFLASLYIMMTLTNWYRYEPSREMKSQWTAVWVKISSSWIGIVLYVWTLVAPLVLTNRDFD
Chain of UniProt P46063 (P46063 whole entry, looked up): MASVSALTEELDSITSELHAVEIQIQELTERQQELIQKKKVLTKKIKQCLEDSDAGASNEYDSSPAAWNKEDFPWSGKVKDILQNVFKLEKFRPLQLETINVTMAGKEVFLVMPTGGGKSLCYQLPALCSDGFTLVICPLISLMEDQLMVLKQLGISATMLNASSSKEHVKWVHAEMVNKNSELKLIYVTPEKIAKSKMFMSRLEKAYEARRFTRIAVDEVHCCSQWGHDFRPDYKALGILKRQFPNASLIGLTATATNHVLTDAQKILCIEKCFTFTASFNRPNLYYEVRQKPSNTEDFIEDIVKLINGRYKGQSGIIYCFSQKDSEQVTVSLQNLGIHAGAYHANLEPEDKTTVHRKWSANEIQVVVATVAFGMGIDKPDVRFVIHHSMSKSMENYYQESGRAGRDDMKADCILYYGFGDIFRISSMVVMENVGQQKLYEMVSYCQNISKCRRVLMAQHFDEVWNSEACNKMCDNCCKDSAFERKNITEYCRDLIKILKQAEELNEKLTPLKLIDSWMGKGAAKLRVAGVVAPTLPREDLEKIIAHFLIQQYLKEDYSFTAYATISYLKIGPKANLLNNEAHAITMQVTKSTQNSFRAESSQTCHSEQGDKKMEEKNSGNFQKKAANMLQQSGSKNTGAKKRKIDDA
Chain of UniProt O15127 (O15127 whole entry, looked up): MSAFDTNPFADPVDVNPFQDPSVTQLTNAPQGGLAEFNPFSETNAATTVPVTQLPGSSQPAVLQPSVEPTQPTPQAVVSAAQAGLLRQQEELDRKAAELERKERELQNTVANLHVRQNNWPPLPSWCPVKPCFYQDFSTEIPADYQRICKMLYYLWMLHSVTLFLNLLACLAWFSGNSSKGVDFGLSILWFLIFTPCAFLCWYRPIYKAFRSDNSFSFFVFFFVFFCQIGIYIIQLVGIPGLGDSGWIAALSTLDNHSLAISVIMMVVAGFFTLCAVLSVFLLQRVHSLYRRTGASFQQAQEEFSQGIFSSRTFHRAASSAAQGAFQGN
Chain of UniProt Q86UA6 (Q86UA6 whole entry, looked up): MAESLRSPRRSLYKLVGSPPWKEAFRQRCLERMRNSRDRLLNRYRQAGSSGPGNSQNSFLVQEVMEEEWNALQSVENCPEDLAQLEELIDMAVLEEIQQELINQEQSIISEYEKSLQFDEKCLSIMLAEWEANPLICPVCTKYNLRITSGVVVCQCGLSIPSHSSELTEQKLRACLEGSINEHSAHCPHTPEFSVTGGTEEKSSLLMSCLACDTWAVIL

Compound in the experiment: CCN(CCCOc1ccc2c(Nc3cc(CC(=O)Nc4cccc(F)c4)[nH]n3)ncnc2c1)CCOP(=O)(O)O [barasertib]
Put plainly: log2 fold change, soluble protein after heating vs DMSO (PISA); higher = thermal stabilisation; K562 cells, 10 uM, 30 min; active = over 0.2 and 3.5 SD of the protein, either way, in both replicates (recomputed). Summed up: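 K562 cells at 2×10^6 cells/mL were treated for 30 min with 10 μM compound, and aliquots were heated for 3 min over 48°C-58°C before pooling. Extraction used PBS with 0.5% NP-40 at 4°C, and soluble protein was the supernatant after 21,000xg for 90 min, measured by TMTpro 16plex LC-MS/MS with channel sums equalised. Thermal stability values, relative to control samples and from duplicates, are log2 fold changes.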
Consider SCAMP2 (UniProt H3BUB6), for which the log2 fold change is 0.034.

Regarding SCG3 (UniProt Q8WXD2), the log2 fold change is 0.013.

As to RCOR3 isoform 3 (UniProt Q9P2K3), the log2 fold change was 0.098.

Turning to SAMD4B (UniProt Q5PRF9), the log2 fold change is 0.157.

As to SCAF8 isoform 2 (UniProt Q9UPN6), the log2 fold change is 0.067.

Take RBM48 isoform 2 (UniProt Q5RL73): the log2 fold change was -0.069.

For the target SASH1 (UniProt O94885), the log2 fold change was 0.071.

For SCAMP2 (UniProt O15127), the log2 fold change was -0.029.

With RBBP6 (UniProt Q7Z6E9), the log2 fold change was -0.018.

For RAF1 isoform 2 (UniProt P04049), the log2 fold change was 0.044.

With RPS6KA3 (UniProt P51812), the log2 fold change was 0.06.

Turning to RBM39 (UniProt Q14498), the log2 fold change is 0.012.

Consider RPAIN isoform 8 (UniProt Q86UA6), for which the log2 fold change was 0.029.

As for RALY (UniProt Q9UKM9), the log2 fold change is -0.138.

As for ROCK1 (UniProt Q13464), the log2 fold change is 0.021.

Regarding RECQL (UniProt P46063), the log2 fold change was -0.002.

As for SH3GLB2 (UniProt Q9NR46), the log2 fold change was 0.051.

For the target RAB9A (UniProt P51151), the log2 fold change was -0.011.

Consider RAD50, A0A494C0Y7, for which the log2 fold change is -0.171.

Take SLBP (UniProt Q14493): the log2 fold change is 0.06.

As to SERINC1 (UniProt Q9NRX5), the log2 fold change is 0.002.

On to RAB3IL1 (UniProt E9PK89), for which the log2 fold change is -0.014.

Take RAP2C (UniProt Q9Y3L5): the log2 fold change was -0.031.

Values taken from the supplement of paper PMC10849652.
